High-throughput results (PubChem)
This is a sample that favours compounds with a hit; in the whole collection about 2% have one here.
CTSL1 counter = cathepsin L1 inhibition, PFM18AAP counter-screen | inhibition, % at 5.96 µM | AID 1906 | actives 0.49% (n = 300,000) | recombinant F. hepatica cathepsin L1, Z-Leu-Arg-MCA fluorescence;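 active = inhibition above the mean of all tested compounds plus 3 SD, set per screening campaign, cut at about 17% in these data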;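 note: 0% = plate median of test compound wells and 100% = 1 µM Z-Phe-Ala-diazomethylketone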
A3A deaminase = inhibitors of human APOBEC3A DNA deaminase; P31941; recombinant A3A, FAM/TAMRA ssDNA deamination fluorescence; inhibition, % at 20 µM; actives 0.41% (n = 330,000); AID 493011;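 active = at least 40% inhibition at 20 µM here, with at most 30% in a related deaminase screen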;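 note: plate controls were A3A with DMSO for no effect and wells lacking A3A enzyme for full effect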
Target sequence (P31941 whole entry, looked up): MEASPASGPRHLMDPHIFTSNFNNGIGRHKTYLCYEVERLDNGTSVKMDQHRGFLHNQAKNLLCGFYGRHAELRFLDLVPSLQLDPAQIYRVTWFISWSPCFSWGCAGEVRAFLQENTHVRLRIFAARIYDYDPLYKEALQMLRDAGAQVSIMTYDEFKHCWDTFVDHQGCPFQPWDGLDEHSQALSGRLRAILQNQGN
APOBEC3G inh = inhibitors of human APOBEC3G DNA deaminase. Q9HC16. recombinant A3G, ssDNA deamination FAM/TAMRA fluorescence. inhibition, % at 20 µM. actives 0.28% (n = 330,000). AID 493012;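 active = inhibition of at least 40% at 20 µM, with no more than 30% in the related APOBEC3A deaminase screen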;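 note: plate controls were DMSO wells with A3G for no effect and wells lacking A3G enzyme for full effect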
Target sequence (Q9HC16 whole entry, looked up): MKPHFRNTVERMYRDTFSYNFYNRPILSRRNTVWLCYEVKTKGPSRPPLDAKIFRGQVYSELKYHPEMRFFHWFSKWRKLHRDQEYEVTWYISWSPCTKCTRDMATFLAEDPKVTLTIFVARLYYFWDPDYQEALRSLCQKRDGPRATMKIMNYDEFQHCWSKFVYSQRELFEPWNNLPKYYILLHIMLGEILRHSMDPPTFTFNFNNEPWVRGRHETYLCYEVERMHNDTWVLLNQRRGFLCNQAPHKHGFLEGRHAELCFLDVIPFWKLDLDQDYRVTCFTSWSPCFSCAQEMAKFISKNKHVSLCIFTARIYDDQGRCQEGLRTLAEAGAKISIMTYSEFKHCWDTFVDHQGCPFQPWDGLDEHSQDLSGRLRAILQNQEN
NALP1 yeast inh = NALP1 inhibition. actives 0.61% (n = 280,000). S. cerevisiae NALP1/ASC/caspase-1 growth, X-gal OD620, 72 h. inhibition, % at 10 µM; in the data active = inhibition mostly above about 24%, no sharp cut-off; inactive = mostly below about 32%
HGIII-sPLA2 inh = Blocks human group III sPLA2 activity | QFRET BODIPY PC-A2 liposome hydrolysis, fluorescence | AID 743126 | Q9NZ20 | actives 0.56% (n = 370,000) | inhibition, % at 12.2 µM;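 active = inhibition above mean plus 3 SD of compounds lying within the high and low control bounds, cut at about 19% in these data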;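 note: 0% = median of test compound wells and 100% = no enzyme DMSO wells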
hGIII sPLA2 conf = human GIII-sPLA2 inhibition, confirmation. recombinant hGIII-sPLA2, BODIPY PC-A2 QFRET fluorescence. shares compounds with HGIII-sPLA2 inh. AID 743280. inhibition, % at 12.2 µM. actives 34% (n = 2,000);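 active = mean inhibition across triplicates above the hit cutoff set in the earlier primary screen, cut at about 19% in these data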;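 note: 0% = enzyme with DMSO and 100% = DMSO wells lacking enzyme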
535nm interf = optically interferes with 535nm fluorescence in sPLA2 counter-screen; shares compounds with HGIII-sPLA2 inh; BODIPY FL product fluorescence interference, QFRET; inhibition, % at 12.2 µM; actives 8.5% (n = 2,000); AID 743282;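 active = average inhibition above the solvent-only control mean plus 3 SD, cut at about 6% in these data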;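 note: 0% = DMSO with substrate plus product and 100% = DMSO with substrate alone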
BODIPY interf DR = counter-screen for HGIII-sPLA2 inhibitors: 535nm fluorescence interference, dose response; BODIPY FL product fluorescence interference, cell-free; 240 tested, under 10 active; IC50, µM; shares compounds with HGIII-sPLA2 inh; AID 743455;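 active = IC50 at or below 10 µM; inactive = IC50 above 10 µM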
* marks the source's active call; other numbers are inactive results; . = no result shown.

SMILES | CTSL1 counter | A3A deaminase | APOBEC3G inh | NALP1 yeast inh | HGIII-sPLA2 inh | hGIII sPLA2 conf | 535nm interf | others
COc1ccc(CCNC(=O)CCCCC(=O)NCCc2ccc(OC)c(OC)c2)cc1OC | -4 | -1 | -12 | . | 7 | . | .
O=C(NC1=N[C@@]2(C=C3CCCCC3n3c(=O)n(-c4ccccc4)c(=O)n32)CN1Cc1ccccc1)c1ccccc1 (some centres undefined) | . | . | . | . | -13 | . | .
O=C(CCN1C(=O)/C(=C\c2ccccc2)SC1=S)NNC(=O)c1ccccc1O | 4 | -7 | -11 | 18 | 25* | 16 | -5
Fc1ccc(Sc2ccccc2CNC2=NCCN2)cc1 | -4 | 32 | 18 | 43 | 4 | . | .
Oc1ccc(CCc2ccccc2)c2cccnc12 | . | . | . | . | 26* | 21* | -3
COc1ccc(N2CCN(C(c3cccs3)C(C)NC(=O)c3ccc4c(c3)OCO4)CC2)cc1 (centres undefined) | -3 | 0 | -3 | 27 | 22* | 2 | -14
C/C(=N/NC(=O)CN(c1ccccc1)S(=O)(=O)c1ccccc1)c1ccccc1O | -4 | -6 | 6 | 5 | 24* | 15 | -6
Cc1ccccc1Cn1ccc2ccc(-c3ccc4ccn(Cc5ccccc5)c4c3)cc21 | . | . | . | . | 8 | . | .
Cc1ccc(S(=O)(=O)N(C)C)cc1NC(=S)NNC(=O)C1CC1 | -2 | 1 | -6 | 7 | 30* | 19 | -1
CCOc1ccccc1NC(=O)CCC(=O)Nc1ccccc1OCC | -2 | 0 | -1 | 29 | -4 | . | .
Cc1ccc(NC(=S)NNC(=O)c2cnccn2)cc1 | . | . | . | . | 30* | 27* | 0
O=c1oc(-c2ccc(Cl)c(Cl)c2)nn1-c1ccc(C(F)(F)F)cn1 | 2 | -3 | -6 | -5 | 30* | 23* | 7.8*
CC(=O)c1ccc(Nc2nc(C(N)Cc3ccc(C(F)(F)F)cc3)cs2)cc1 (centres undefined) | . | . | . | . | 10 | . | .
Cc1ccc(NC(=O)CCS(=O)(=O)c2ccccc2)c(C)c1 | . | . | . | . | 6 | . | .
CCc1ccc(OCc2n[nH]c(=S)n2Cc2ccccc2)cc1 | 2 | -2 | -5 | 9 | -1 | . | .
O=C(Nc1nc(-c2ccccn2)cs1)c1ccco1 | -1 | 5 | 2 | 9 | 20* | 2 | -1
Cc1ccc(NC(=S)NNC(=O)c2nn(C)cc2Cl)cc1 | -1 | -3 | 1 | -2 | 34* | 44* | 2 | BODIPY interf DR=>122
N=C(N)SCc1ccc(Cl)cc1Cl | 4 | -2 | -5 | 18 | 39* | 1 | -8
CCOc1ccc2[nH]c3c(NCCN(CC)CC)ncnc3c2c1 | 1 | 6 | -4 | -9 | 20* | 2 | -16
CC1(NC(=S)N(CCO)CCO)CCS(=O)(=O)C1 (centres undefined) | -5 | 0 | -1 | 14 | 2 | . | .
CCN(CC)C(=O)CC[C@H]1CC[C@]2(CCCN(Cc3ccccc3)C2)O1 | . | . | . | . | 0 | . | .
Cc1ccc(-c2cc(C(=O)NN=Cc3c4ccccc4cc4ccccc34)[nH]n2)cc1C | . | . | . | . | 5 | . | .
C=CCn1c(-c2ccco2)n[nH]c1=S | -1 | -18 | 32 | -12 | 21* | 8 | -4
c1ccc2[nH]c(SCc3cn4cccnc4n3)nc2c1 | 0 | 30 | -12 | 23 | 23* | -4 | -7
Nc1c(C(=O)Nc2ccccc2F)sc2nc(-c3ccco3)ccc12 | -2 | 51 | 43 | -6 | 19* | 10 | -5
SMILES | CTSL1 counter | A3A deaminase | APOBEC3G inh | NALP1 yeast inh | HGIII-sPLA2 inh | hGIII sPLA2 conf | 535nm interf | others
c1ccc(CN2CCN(c3ncnc4sccc34)CC2)cc1 | . | . | . | . | 0 | . | .
O=c1c2[nH]c3ccc(Cl)cc3c2ncn1CCN1CCCCC1 | 1 | 2 | 0 | 3 | 0 | . | .
CCCCCCCCNC(=O)C1CSCCS(=O)(=O)N1Cc1ccccc1 (centres undefined) | . | . | . | . | 0 | . | .
CCOC(=O)N1CCN(S(=O)(=O)c2ccc(F)c(C(=O)Nc3ccc(C(C)C)cc3)c2)CC1 | -2 | 1 | -6 | 20 | 20* | -19 | -17
COC(=O)c1sccc1NC(=S)Nc1cc(C)cc(C)c1 | 0 | 0 | -5 | -8 | 23* | 15 | -4
COc1ccc(C(=O)NC(=S)Nc2nc(C)c(C(=O)N(C)C)s2)cc1 | 2 | 2 | -2 | 30 | 22* | 15 | -4
S=c1nc[nH]c2c1[nH]c1ccc(Cl)cc12 | 1 | -6 | 21 | . | 20* | 14 | 3
CCOc1cc(/C=C\[N+](=O)[O-])ccc1OCC(=O)Nc1ccccc1C | -2 | 9 | 2 | 0 | . | . | .
COc1ccccc1NC(=O)NNC(=O)c1cc2ccccc2cc1O | 2 | -4 | -6 | 6 | 27* | 20* | 6
COc1ccc(CNCC#Cc2ccccc2)cc1 | . | . | . | . | -1 | . | .
CCCC1CCC2(CCCN2CCOC(=S)Nc2cccc(Cl)c2)CC1 (centres undefined) | . | . | . | . | 4 | . | .
O=C(O)CCC(=O)Nc1cccc2cccnc12 | 1 | 3 | -5 | -5 | 4 | . | .
CCOc1ccccc1NC(=S)N1CCN(c2ccccc2)CC1 | 5 | -9 | -2 | -4 | 24* | 26* | -4
O=C(O)c1[nH]c2ccccc2c1C(c1ccccc1)c1c(C(=O)O)[nH]c2ccccc12 | 0 | -1 | -5 | -3 | -127 | . | .
CCC1Oc2ccc(C)cc2N(CC(=O)NC2CCCCC2)C1=O (centres undefined) | -2 | 0 | -7 | 4 | 3 | . | .
C[C@H](CO)N1C[C@H](C)[C@@H](CN(C)C(=O)Nc2ccnc(N3CCOCC3)c2)OCc2cn(nn2)CCCC1=O | . | . | . | . | 6 | . | .
COc1cc(NC(=O)C2CCCN(S(=O)(=O)c3ccccc3)C2)cc(OC)c1 (centres undefined) | . | . | . | . | -17 | . | .
O=C(OCC#CCSc1nnc(-c2cccc3ccccc23)o1)c1ccc(Cl)c(C(F)(F)F)c1 | . | . | . | . | 4 | . | .
Nc1[nH]c(C(=O)c2ccccc2)c(-c2cccc3ccccc23)c1C(=O)c1c(-c2ccccc2)[nH]c2ccccc12 | . | . | . | . | 10 | . | .
CC(C)n1c(=S)[nH]c2scc(-c3cccs3)c2c1=O | 5 | 21 | 16 | 5 | 23* | 48* | 9.6*
c1csc(-c2nnc(NC3CCCCC3)c3ccccc23)c1 | 1 | -1 | 1 | 25 | 21* | 0 | -11
CCCCOc1ccccc1C(=O)NNC(=S)NC(=O)c1ccccc1[N+](=O)[O-] | 7 | -2 | -8 | -8 | 43* | 48* | -7 | BODIPY interf DR=>122
